DT40 TDP1 CPT: DT40-hTDP1 cell growth loss with CPT | chicken DT40 Tdp1-/-;hTDP1 cells + 20 nM CPT, ATP luminescence, 48 h | Potency, µM (titrated, usually from 46.2 µM), usual class: inhibitors | 420,000 compounds, 12% hits; also: nearly all actives have a fitted effect of over 55% in size
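Cell growth measured by CellTiter-Glo luminescence after a minimum 48 h, 37 C compound exposure with 20 nM CPT in Tdp1-knockout DT40 cells stably expressing hTDP1, seeded 400/well; qHTS titration format.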
RORg inh: ROR gamma (mouse) transcription inhibition. P51450. Drosophila S2 Gal4-RORgamma UAS-luciferase reporter, 20 h. Potency, µM (top dose mostly 53.6 µM), usual class: inhibitors. 310,000 compounds, 5.4% hits. AID 2551; also: nearly all actives have a fitted effect of over 60% in size
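ROR gamma transcriptional activity was tracked as Gal4-UAS luciferase output in stably transfected Drosophila Schneider cells, with compound added 1 hr before 700 uM copper sulfate induction and a 20 hr ambient-temperature incubation.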
TDP1 inh: inhibitors of human tyrosyl-DNA phosphodiesterase TDP1 | Potency, µM (highest dose often 130 µM), hits mostly inhibitors | recombinant TDP1, AlphaScreen DNA substrate cleavage | 350,000 compounds, 0.28% hits | Q9NUW8; also: nearly all actives have a fitted effect of over 40% in size
Target sequence (Q9NUW8 whole entry, looked up): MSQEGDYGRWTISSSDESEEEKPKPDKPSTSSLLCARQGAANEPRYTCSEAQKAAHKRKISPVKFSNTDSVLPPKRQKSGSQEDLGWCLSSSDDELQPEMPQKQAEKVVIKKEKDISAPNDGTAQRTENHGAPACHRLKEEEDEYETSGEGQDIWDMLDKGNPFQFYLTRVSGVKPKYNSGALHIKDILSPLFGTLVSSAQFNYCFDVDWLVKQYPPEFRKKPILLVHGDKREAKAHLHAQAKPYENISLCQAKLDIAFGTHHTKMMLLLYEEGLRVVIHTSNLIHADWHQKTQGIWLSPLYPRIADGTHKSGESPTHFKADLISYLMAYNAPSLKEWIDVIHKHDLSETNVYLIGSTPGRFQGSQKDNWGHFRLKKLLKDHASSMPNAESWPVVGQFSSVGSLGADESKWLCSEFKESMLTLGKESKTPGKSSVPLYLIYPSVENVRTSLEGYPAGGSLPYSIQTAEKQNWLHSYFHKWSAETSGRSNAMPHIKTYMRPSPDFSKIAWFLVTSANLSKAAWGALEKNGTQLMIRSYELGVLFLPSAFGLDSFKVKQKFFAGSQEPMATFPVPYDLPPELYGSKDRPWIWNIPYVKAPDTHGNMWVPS
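Signal: AlphaScreen proximity between streptavidin donor and anti-FITC acceptor beads on intact substrate. Reaction: Tdp1 1 nM, substrate 15 nM final, 5 min RT after 15 min compound preincubation.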
Gal4-VP16 FLuc: counter-screen for ROR gamma inhibitors: Gal4-VP16 reporter | 310,000 compounds, 3.5% hits | Potency, µM (highest dose often 53.6 µM), hits mostly inhibitors | Drosophila S2 Gal4-VP16 UAS-luciferase, luminescence, 20 h;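 also: Gal4-VP16 expression switched on by copper sulfate through the metallothionein promoter; nearly all actives have a fitted effect of over 50% in size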
DT40 TDP1 no CPT: qHTS for Inhibitors of human tyrosyl-DNA phosphodiesterase 1 (TDP1): qHTS in cells in absence of CPT | DT40 Tdp1-/- hTDP1 cells, no CPT, ATP luminescence, 48 h | Potency, µM (doses to about 46.2 µM), actives largely listed as inhibitors | 420,000 compounds, 15% hits | AID 686978, 2013; also: nearly all actives have a fitted effect of over 55% in size
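Luminescent ATP content (CellTiter-Glo) served as the growth readout. Knockout chicken DT40 cells expressing human TDP1 were exposed to compounds without camptothecin for a minimum 48 hr at 37 °C.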
Each line names hits and unclear results; the compound was inactive in the other large screens. A selection: hits, their analogues and other compounds. The true share with any hit is near 19%. Calls follow the shape of the dose curve; as a rule, active = well fitted curve in the direction sought with a large enough effect; inconclusive = small, poorly fitted or top-dose-only effect, or another doubt; inactive = no such curve, though single readings can be large; an effect the other way counts as inactive or inconclusive.

O=C(Nc1ccccc1Cl)c1ccc2ccccc2c1	none (no result: TDP1 inh)
Cc1cccc(-c2nnc3sc(-c4ccccc4C)nn23)c1	DT40 TDP1 CPT inconclusive, RORg inh inconclusive, DT40 TDP1 no CPT 15µM
COc1cccc(N2CCN(C(=O)c3ccc(CS(=O)c4ccc(C)cc4)o3)CC2)c1 (stereo not given)	DT40 TDP1 CPT 0.581µM, DT40 TDP1 no CPT 0.517µM
Cn1c(=O)c2c(ncn2CC(=O)N2CCc3ccccc3C2)n(C)c1=O	none
O=C(Cc1ccccc1)N1CCCC1c1ccccc1 (stereo not given)	DT40 TDP1 CPT 16.4µM, DT40 TDP1 no CPT inconclusive
O=C(C1CCCN(S(=O)(=O)c2cccs2)C1)N1CCN(c2cccc(Cl)c2)CC1 (stereo not given)	DT40 TDP1 CPT 21µM, DT40 TDP1 no CPT 15µM (no result: RORg inh, Gal4-VP16 FLuc)
CCCn1c(SCC(=O)NC2CCCC2)nnc1-c1ccccn1	none (no result: TDP1 inh)
Cc1ccc(-c2nc3ccc(Cl)cn3c2Nc2ccccc2)o1	DT40 TDP1 CPT inconclusive, DT40 TDP1 no CPT inconclusive (no result: RORg inh, Gal4-VP16 FLuc)
Cc1[nH]n(-c2ccccc2)c(=O)c1C=Nc1ccc(S(N)(=O)=O)cc1	none
CCOC(=O)c1ccc(NC(=O)c2sc3nc(N4CCOCC4)c4c(c3c2N)CCCC4)cc1	DT40 TDP1 CPT inconclusive, DT40 TDP1 no CPT 16µM
COc1cccc(N(CC(=O)Nc2cccnc2)S(C)(=O)=O)c1	none
O=C1C=CC(=O)N1c1cccc2cccnc12	DT40 TDP1 CPT 16µM, DT40 TDP1 no CPT inconclusive (no result: RORg inh, TDP1 inh, Gal4-VP16 FLuc)
Cc1cc(C)cc(NC(=O)CN2C(=O)CCc3cc(S(=O)(=O)N4CCCCC4)ccc32)c1	DT40 TDP1 CPT 16µM, DT40 TDP1 no CPT inconclusive (no result: RORg inh, Gal4-VP16 FLuc)
O=C(Nc1ccccc1)Nc1cccc(C(F)(F)F)c1	DT40 TDP1 CPT inconclusive, RORg inh inconclusive, DT40 TDP1 no CPT inconclusive
Cc1ccc(Cl)cc1N1CCN(CC(=O)NC2CCCc3ccccc32)CC1 (stereo not given)	DT40 TDP1 CPT inconclusive, DT40 TDP1 no CPT 16.4µM
CCCCN(CC(O)COc1cccc(C)c1)CC(O)COc1cccc(C)c1 (stereo not given)	DT40 TDP1 CPT inconclusive, RORg inh inconclusive, Gal4-VP16 FLuc inconclusive, DT40 TDP1 no CPT 23.1µM (no result: TDP1 inh)
Cc1ccc(OCc2nc3ccccc3n2Cc2ccccc2Cl)cc1	DT40 TDP1 CPT 20.6µM, DT40 TDP1 no CPT inconclusive (no result: RORg inh, TDP1 inh, Gal4-VP16 FLuc)
COc1ccccc1NC(=O)Cc1nn(C)c(=O)c2ccccc12	DT40 TDP1 CPT 16.4µM, DT40 TDP1 no CPT 8.2µM (no result: Gal4-VP16 FLuc)
O=C(CNC(=O)c1ccncc1)N/N=C/c1cc(Br)ccc1OCc1ccccc1	DT40 TDP1 CPT inconclusive, DT40 TDP1 no CPT inconclusive
O=C(Nc1cccc(C(=O)OCc2cc(=O)n3nc(C4CC4)sc3n2)c1)c1cccc(F)c1	none (no result: RORg inh, Gal4-VP16 FLuc)
N#Cc1ccc(C[C@@H](NS(=O)(=O)c2ccc(C(=O)O)cc2)C(=O)O)cc1	none (no result: DT40 TDP1 CPT, DT40 TDP1 no CPT)
CC1(C(=O)Nc2ccc3c(c2)OCCO3)CN(S(C)(=O)=O)CC(=O)N1CCCN1CCOCC1 (stereo not given)	none (no result: RORg inh, TDP1 inh, Gal4-VP16 FLuc)
COc1ccc2nc(NC3=NCCC3)sc2c1	RORg inh inconclusive
COc1ccc(C)cc1NC(=O)c1ccc2c(=O)n3c(nc2c1)CCCCC3	DT40 TDP1 CPT 15µM, DT40 TDP1 no CPT inconclusive
CC(C)c1nc2sc3c(NCc4ccco4)ncnc3c2c2c1COC(C)(C)C2	DT40 TDP1 CPT 18.4µM, DT40 TDP1 no CPT 23.1µM
CCOC(=O)C1=C(CC)Nc2ccccc2N=C1NC(=O)c1cccc(S(=O)(=O)N2CCOCC2)c1	none (no result: RORg inh, Gal4-VP16 FLuc)
NC(=O)c1cc([N+](=O)[O-])ccc1N1CCCCC1	none
Cn1cccc1/C=N/NC(=O)CNc1ccc2ccccc2c1	none
COc1cccc(C2CC(c3cccc(OC)c3)n3nc(N)nc3N2)c1 (stereo not given)	none
O=C1[C@H](CC[C@H](O)c2ccc(F)cc2)[C@@H](c2ccc(O)cc2)N1c1ccc(F)cc1	DT40 TDP1 CPT inconclusive, RORg inh inconclusive, Gal4-VP16 FLuc inconclusive
C[C@@H]1CN([C@H](C)CO)C(=O)CCCn2nncc2CO[C@H]1CN(C)Cc1ccc(C(=O)O)cc1	none (no result: RORg inh, TDP1 inh, Gal4-VP16 FLuc)
CC(=O)Nc1ccc(C(=O)CSc2nnc(C)o2)cc1	none
CC(CC(=O)NCc1ccco1)S(=O)(=O)c1ccc2c(c1)CCN2C(=O)C1CC1 (stereo not given)	DT40 TDP1 CPT 18µM, DT40 TDP1 no CPT inconclusive
OCCCNc1cc(-c2ccnc(Nc3cccc(Cl)c3)n2)ccn1	DT40 TDP1 CPT 0.146µM, RORg inh 1.78µM, Gal4-VP16 FLuc 1µM, DT40 TDP1 no CPT 0.164µM
COc1cccc(Nc2nc3ccc(OC)cc3s2)c1	RORg inh 11.2µM, Gal4-VP16 FLuc inconclusive, DT40 TDP1 no CPT inconclusive
Cc1ccc(-n2ncc(C(=O)N3CCN(c4cccc(C)c4C)CC3)c2C2CCNCC2)c(C)c1	DT40 TDP1 CPT 8.2µM, DT40 TDP1 no CPT 16µM (no result: RORg inh, Gal4-VP16 FLuc)
COC(=O)c1c(N)sc(C(=O)NCCc2ccccc2)c1C	DT40 TDP1 CPT inconclusive, RORg inh 2.5µM, Gal4-VP16 FLuc 4.5µM, DT40 TDP1 no CPT inconclusive (no result: TDP1 inh)

High-throughput results as filed in PubChem.
